Screening results (PubChem)
D3 antag: blocks the human D3 dopamine receptor | D3R cells, DiscoveRx beta-arrestin luminescence, antagonist mode; hits give low values | actives 2.5% (n = 360,000) | AID 652054 | P35462 | max response, negative = inhibition, %; in the data active = max response below about -50%; inconclusive = no clear call, values can overlap the other calls
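Cells expressing the human receptor were seeded at 1500 cells/well, incubated overnight at 37 degrees C in 5% CO2, then exposed to library compounds with dopamine controls for 90 minutes at 37 degrees C before luminescent detection.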
TSHR antag: blocks TSH signaling through the human TSH receptor; TSHR-expressing cells, TSH-stimulated cAMP HTRF, 2 h; hits give low values; actives 0.2% (n = 330,000); P16473; AID 504810; activity change, negative = inhibition, % at 11.5 µM;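 active = activity change below a set negative limit, meaning inhibition stronger than a set level, cut at about -70% in these data; inconclusive = activity change between two set negative limits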
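Freshly harvested TSHR cells receive pin-tooled compound, then EC80 TSH at 4nM final. After 2 hours at 37 deg C, antibody in lysis buffer and cAMP-d2 are added; 30 minutes at ambient temperature precede the HTRF read.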
DRD3 agonist: D3 dopamine receptor (human) agonism. actives 0.58% (n = 410,000). AID 652048. D3R DiscoveRx beta-arrestin cells, luminescence, 90 min. max activation, %; in the data active = max activation above about 30%
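Agonist-mode cell screen: cells plated at 1500/well and incubated overnight at 37 °C, then exposed to library compounds for 90 min at 37 °C. Detection reagent was added for 30–60 min at room temperature, and luminescence was read.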
B2AR arrestin: agonists driving beta-arrestin recruitment to human beta2-adrenergic receptor; P07550; beta-arrestin recruitment to beta2AR, cell-based reporter; Potency, µM (top dose mostly 46.1 µM), most hits filed as activators; actives 0.02% (n = 330,000); AID 492947; active = well fitted activation curve with a large enough effect; inconclusive = small, poorly fitted or top-dose-only effect; also: nearly all actives have a fitted effect of over 65% in size
Target sequence (P07550 whole entry, looked up): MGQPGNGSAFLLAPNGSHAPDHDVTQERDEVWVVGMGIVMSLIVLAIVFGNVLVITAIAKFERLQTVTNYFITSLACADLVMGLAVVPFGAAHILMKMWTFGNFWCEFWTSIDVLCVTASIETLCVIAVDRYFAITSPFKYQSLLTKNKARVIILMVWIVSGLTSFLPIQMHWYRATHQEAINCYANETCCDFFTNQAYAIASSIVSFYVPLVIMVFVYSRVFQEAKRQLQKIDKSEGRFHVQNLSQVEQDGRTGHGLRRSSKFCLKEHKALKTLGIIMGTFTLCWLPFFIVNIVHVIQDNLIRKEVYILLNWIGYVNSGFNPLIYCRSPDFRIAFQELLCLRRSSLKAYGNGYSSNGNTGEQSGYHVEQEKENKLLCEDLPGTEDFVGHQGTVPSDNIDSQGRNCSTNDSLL
Numbers stand for hits; n = inactive; u = inconclusive; x = no result shown. Shown are actives, neighbours in structure and some others; about 2.9% of the full set was active somewhere.

SMILES	D3 antag	TSHR antag	DRD3 agonist	B2AR arrestin
NNc1nc(N)c2c(n1)-c1ccccc1CC21CCCC1	-51.8	n	n	n
CC(C)CCNC(=O)c1ccc2c(c1)N(C)C(=O)c1ccccc1S2	-72.3	n	n	n
COc1ccccc1CNc1nc2cc(-c3ccc(OC)c(OC)c3)sc2c(=O)n1C	n	x	n	x
CCS(=O)(=O)c1ncc(Cl)c(C(=O)Nc2ccc(S(=O)(=O)N3CCC(C)CC3)cc2)n1	-61	-78	n	n
CCn1cc(C(=O)NCCc2ccc(C)cc2)c(=O)c2cc(S(=O)(=O)N3CCc4ccccc4C3)ccc21	x	x	n	x
CCCCCOC(=O)CC(C(=O)OCCCCC)N1CCCCC1 (centres undefined)	n	n	n	n
CC(C)(C)C1CC=C2C(C#N)=C(N)C(C#N)(C#N)C(c3cccs3)C2C1 (centres undefined)	x	n	x	n
CSc1ccc(CN2CCC(C)(Oc3ccc(-n4ccnc4)cc3)C2)cc1 (centres undefined)	-97.5	x	n	x
CSC(=Nc1ccccc1)N=C(SCc1ccccc1)N(C)C	-84	x	n	x
COC(=O)CSc1nc(N2CCOCC2)c2c(c1C#N)CC(C)(C)OC2	n	n	n	n
CCc1ccccc1N1CSC2=C(C#N)C(c3cc(OC)c(OC)cc3OC)CC(=O)N2C1 (centres undefined)	-67.9	n	n	n
Cc1cccc(-c2noc(CN(C(=O)COc3ccc(C(C)C)cc3)C(C)C)n2)c1	x	x	n	x
COc1ccc(/C=C\C(=O)CC(O)(c2ccccc2)C(F)(F)F)cc1 (centres undefined)	-70	n	n	n
COc1cccc(CNC(=O)CCC2CCCN(C(=O)c3cccc(Cl)c3)C2)c1 (centres undefined)	n	n	42	n
COc1ccc(NC(=O)Cc2c(C(=O)O)[nH]c3ccccc23)cc1OC	x	x	n	x
CC1CCc2c(sc(NC(=O)c3ccc(Cn4cc([N+](=O)[O-])cn4)o3)c2C#N)C1 (centres undefined)	-69	n	n	n
CC(C)c1ccc(CN2CCC(C)(Oc3ccc(Cl)cc3)C2)cc1 (centres undefined)	n	x	n	x
COc1ccc(OC)c(C2=NO[C@@](CC(=O)O)(C(=O)Nc3ccc4c(c3)OCCO4)C2)c1	n	n	n	n
CC(C)c1nnc(NC(=O)C2CCCCC2)s1	n	n	n	n
O=[N+]([O-])c1cccc(/C=N/Nc2nc(NCc3ccccc3)nc(N3CCOCC3)n2)c1O	-138	n	n	n
COc1ccc(S(=O)(=O)NCC(=O)Nc2ccc3c(c2)OCCO3)cc1OC	-50	n	n	n
OC(COc1cccc2ccccc12)CN1CCN(c2ccccc2Cl)CC1 (centres undefined)	-80.6	n	n	n
O=C(O)CCc1c(C(=O)O)[nH]c2ccccc12	n	n	n	n
COc1ccc(CC(=O)N2CCc3cc(OC)c(OC)cc3C2COc2ccc(OC)cc2)cc1 (centres undefined)	x	x	n	x
Cc1c(NC(=O)Nc2ccccc2C(F)(F)F)sc2nc3n(c(=O)c12)CCC(C)CC3 (centres undefined)	x	x	n	x
SMILES	D3 antag	TSHR antag	DRD3 agonist	B2AR arrestin
Cn1c(=O)c2c(-c3ccccc3)n3c(c2n(C)c1=O)C(c1ccc([N+](=O)[O-])cc1)Nc1ccccc1-3 (centres undefined)	x	x	n	x
CCOC(=O)C1CCCN(CCCc2ccccc2)C1 (centres undefined)	-65.3	n	n	n
N#Cc1cn(CC(=O)N2CCCc3ccccc32)c2ccccc12	n	n	n	n
Cc1cccc(CNC(=O)c2sc(=O)n(Cc3c(C)cccc3C)c2C)c1	-89.6	x	n	x
CC1CC(=O)N(c2ccc(C(C)C)cc2)C(=O)C1	n	-117.9	n	n
O=S(=O)(CCN1CCN(C(c2ccccc2)c2ccccc2)CC1)C(F)(F)F	-50.4	n	n	n
COc1ccc(/C=C(\C#N)C(=O)N2COCC2(C)C)cc1	n	-75	n	n
Cc1cccn2c(=O)c(/C=N/O)c(NCc3ccccc3)nc12	n	n	n	n
CCC[C@@H](CN1CCC[C@H]1CN1C(N)=NC[C@@H]1Cc1ccccc1)N1C[C@@H]([C@H](C)CC)N(CCCC2CCCC2)C1=N	-97	n	n	n
Cc1ccccc1C(=O)Nc1sc(C)c(C)c1C(=O)c1ccccc1	n	n	n	n
CCOC(=O)N1CCN(c2c(N3CCN(c4cccc(C(F)(F)F)c4)CC3)c(=O)c2=O)CC1	n	n	n	n
NC(=O)C1CCN(c2nc(-c3ccccc3[N+](=O)[O-])cs2)CC1	x	n	x	x
COc1ccccc1-c1n[nH]c(=S)o1	-82	n	n	n
C(=C\c1ccccc1)/CN1CCN(C(c2cccs2)c2nnnn2C2CCCC2)CC1 (centres undefined)	-86.5	x	n	x
COc1cc(OC)c(NC(=O)N2CCc3c(sc4c3CCCC4)C2c2ccccc2)cc1Cl (centres undefined)	x	x	n	x
COc1ccc([C@H]2[C@H](C(=O)C(C)(C)C)N3N=Cc4ccccc4C3[C@]23N=C(c2ccccc2)OC3=O)cc1 (some centres undefined)	n	n	n	n
Cc1ccc(NCc2ccccc2-c2nnc(-c3ccccc3Cl)o2)c(C)c1	x	x	n	x
CCOC(=O)c1c(C)[nH]c(C)c1S(=O)(=O)N1CCC(C(=O)NCc2ccccc2Cl)CC1	x	x	n	x
COc1cc([N+](=O)[O-])cc(/C=N/NC(=O)Cn2nccc2C)c1O	-53	n	n	n
COc1ccc(CN2CCc3cc(OC)c(OC)cc3C2)cc1O	-58	n	n	n
CCC[C@@H](CN1CCC[C@H]1CN1C(N)=NC[C@@H]1Cc1ccccc1)N1C[C@@H](Cc2ccccc2)N(CCCC2CCCC2)C1=N	-64	n	n	n
COc1cccc(CNc2nc3ccccc3n2CCN2CCCCC2)c1	u	n	n	n
OCC(O)CN1CCN(c2ccccc2)CC1 (centres undefined)	n	n	n	n
COc1cccc(-c2cc(C(=O)Nc3cccnc3)c3ccccc3n2)c1	n	n	n	n
CS(=O)(=O)c1ccc([C@@H](O)[C@@H](COC(=O)CN)NC(=O)C(Cl)Cl)cc1	x	x	n	x
SMILES	D3 antag	TSHR antag	DRD3 agonist	B2AR arrestin
O=[N+]([O-])c1cc2c(cc1CN1CCN(c3ccccc3F)CC1)OCO2	-52	n	n	n
Cc1ccc(Cl)cc1NCc1nnc2n1CCCCC2	x	x	n	x
Cn1c(=O)cc(OCCCC(=O)NCCN2CCN(c3ccccc3F)CC2)c2ccccc21	u	n	39	n
CCN(CC)CCNc1ccnc2cc(Cl)ccc12	-80	n	n	n
COC(=O)C(C(=O)OC)C(C[N+](=O)[O-])c1ccc(OC)c(OC)c1 (centres undefined)	n	n	n	n
Cc1ccc(CCNC(=O)CN2C(=O)COc3ccc(S(=O)(=O)N4CCCCCC4)cc32)cc1	x	x	n	x
COc1ccc(/C=C/C(=O)OCC(=O)c2ccccc2F)cc1	n	n	n	n
CCC(Sc1ncccc1C(=O)Oc1ccccc1Cl)C(=O)Nc1ccccc1OC (centres undefined)	x	x	n	x
CCn1c(CCNC(=O)c2ccco2)nc2ccccc21	n	n	n	n
CC(C)(C)OC(=O)N(CCc1ccccc1)Cc1ccc(OCc2cccc(NC(=O)C3CCCC3)c2)cc1	n	x	n	x
